CD11b adhes enh – increases human CD11b/CD18 adhesion to fibrinogen. P05107+P11215. K562 CD11b/CD18 adhesion to fibrinogen, ATPlite luminescence. activation, % at 10 µM. 93,000 compounds, 0.07% hits;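 active = 10 µM primary screen giving 50% or more activity, confirmed by 40% or more on retest at that dose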
Mac1 fbg inh – CD11b/CD18-fibrinogen binding inhibition. P05107+P11215. K562 CD11b/CD18 adhesion to fibrinogen, ATPlite luminescence; Mn2+ added to activate the integrin. inhibition, % at 10 µM. 93,000 compounds, 0.54% hits;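 active = primary inhibition of 50% or more at 10 µM, then 40% or more on retest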
CYP2C9 inhib – human CYP2C9 inhibition; CYP2C9 Supersomes, luciferin-H conversion, luminescence; inhibition, % at 5 µM; 96,000 compounds, 20% hits; AID 777;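 active = blocking of liver enzyme CYP2C9 beyond about 50% at 5 µM, limit read from the data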
CYP2C19 inh – human CYP2C19 inhibition; CYP2C19 Supersomes, luciferin-H EGE luminescence, 30 min; 96,000 compounds, 21% hits; inhibition, % at 5 µM; AID 778;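 active = CYP2C19 inhibition above a set limit at 5 µM in the primary screen, cut at about 50% in these data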;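 also: plate controls were negative control wells for no effect and 2.5 mM tranylcypromine positive control for full effect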
CYP2C9 activ – CYP2C9 (human) activation; P11712; AID 1024; activation factor at 5 µM; recombinant CYP2C9, luciferin-H conversion, luminescence; stronger effect = higher value; factor 1 = untreated enzyme, 0 = blocked; 96,000 compounds, 1.4% hits;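 active = activation factor of 2 or more for CYP2C9 at a 5 µM dose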;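 also: 0 = sulfaphenazole-blocked wells and 1 = vehicle-only wells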
CYP2C19 act – cytochrome P450 2C19 (human) activation | activation factor at 5 µM | P33261 | recombinant CYP2C19, luciferin-H EGE luminescence; stronger effect = higher value; 0 = fully inhibited enzyme, 1 = untreated enzyme | AID 1025 | 96,000 tested, under 10 active;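 active = activation factor of at least 2 at 5 µM in the primary screen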;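 also: 0 = wells with 2.5 mM tranylcypromine and 1 = vehicle-only wells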
An asterisk follows results filed as active; / = no result shown. Hits are enriched below; roughly 28% of the tested compounds scored in any of these assays.

SMILES | CD11b adhes enh | Mac1 fbg inh | CYP2C9 inhib | CYP2C19 inh | CYP2C9 activ | CYP2C19 act
COc1cc(CNC(C)(C)CO)ccc1OCC(=O)Nc1ccc(Br)cc1 | / | / | 7 | 2 | 0.9 | 1
CS(=O)(=O)N(CCc1ccccc1)CC(=O)NCc1ccco1 | 0 | -11 | 12 | 66* | 0.9 | 0.3
CC(NC(=O)CSc1nc2ccccc2n1CCC#N)c1ccc(F)cc1 (stereo unspecified) | 0 | -38 | 55* | 94* | 0.5 | 0.1
COC(=O)c1cccnc1-n1c(=O)c2cccnc2n(Cc2cccc(OC)c2)c1=O | 2 | -12 | 43 | 78* | 0.6 | 0.2
CN(CCCNC(=O)C1CCCN(S(=O)(=O)c2cnc[nH]2)C1)c1ccccc1 (stereo unspecified) | 2 | -11 | 77* | 89* | 0.2 | 0.1
COC(=O)c1ccc(=O)n(Cc2ccc3c(c2)OCO3)c1 | -1 | 2 | 40 | 98* | 0.6 | 0
COc1ccc(CSc2nnnn2C)cc1[N+](=O)[O-] | 2 | -4 | 0 | 30 | 1 | 0.7
Cc1cc(C)c2c(=O)n(CC(=O)NCCCN3CCOCC3)sc2n1 | -4 | 11 | 81* | 33 | 0.2 | 0.7
O=C(NCCc1ccccc1)c1ccc(Br)o1 | -3 | -9 | 1 | 51* | 1 | 0.5
CC1(c2ccc(Cl)cc2)NC(=O)N(CC(=O)NC(=O)NCc2ccco2)C1=O (stereo unspecified) | 0 | -11 | 67* | 66* | 0.3 | 0.3
CCCCOc1ccccc1C(=O)NCCCCCC(=O)O | -3 | -7 | 15 | -13 | 0.9 | 1.1
CCCn1nc(C(=O)Nc2cccc(C(=O)OC)c2)c2ccccc2c1=O | -2 | 1 | 79* | 63* | 0.2 | 0.4
COC(=O)c1sccc1NC(=O)CSc1nnnn1-c1ccccc1F | 1 | -3 | -114 | 4 | 2.1* | 1
CCCN(CC(=O)Nc1cc(Cl)ccc1Cl)C(=O)/C=C/c1ccco1 | -4 | 7 | / | / | / | /
O=C(Cc1ccccc1F)Nc1nc(-c2cccs2)cs1 | -4 | 34 | 99* | 94* | 0 | 0.1
Cn1c(C(=O)N2CCN(c3cccc(C(F)(F)F)c3)CC2)cc2sccc21 | 7 | 8 | -62 | 46 | 1.6 | 0.5
CN1CCN(CC(=O)N(C)c2nc(-c3ccccc3)cs2)CC1 | -1 | 1 | 13 | 9 | 0.9 | 0.9
Cc1ccc(OCC(=O)n2cnnc2N)c(C)c1 | 4 | -7 | -10 | -5 | 1.1 | 1
COc1ccc(C)cc1S(=O)(=O)N(CC(=O)N1CCCC1)c1ccccc1 | 6 | -1 | 89* | 14 | 0.1 | 0.9
CN(C)C(=S)Nc1ccc2ccccc2c1 | 1 | 1 | / | / | / | /
O=C(OCc1cccs1)c1ccccc1NS(=O)(=O)c1ccc2c(c1)OCCO2 | 34 | 22 | 24 | 60* | 0.8 | 0.4
COC(=O)c1ccc(S(=O)(=O)N2CCCCC2)o1 | 0 | 0 | 5 | 23 | 1 | 0.8
CSc1ccccc1NC(=O)COc1ccccc1Cl | / | / | 59* | 77* | 0.4 | 0.2
C=CCOC(=O)C1=C(C)NC(SCC(=O)Nc2ccc(C)c(Cl)c2)=C(C#N)C1c1ccco1 (stereo unspecified) | 19 | 6 | 79* | 52* | 0.2 | 0.5
CC1Cc2ccccc2N1C(=O)CSc1nnc2c(n1)[nH]c1ccccc12 (stereo unspecified) | -2 | -10 | 46 | 55* | 0.5 | 0.4
SMILES | CD11b adhes enh | Mac1 fbg inh | CYP2C9 inhib | CYP2C19 inh | CYP2C9 activ | CYP2C19 act
COc1ccc(C(=O)NCC(=O)OCC(=O)N2CCCc3ccccc32)cc1 | 4 | -4 | / | / | / | /
O=S(=O)(c1ccc2c(c1)OCCO2)N1CCN(Cc2ccccc2)CC1 | -2 | -1 | -40 | 82* | 1.4 | 0.2
Cc1ccc(S(=O)(=O)NCCn2c(C)cc3ccccc32)cc1 | / | / | 68* | 67* | 0.3 | 0.3
COc1ccccc1C(=O)Nc1ccc(S(=O)(=O)Nc2cc(C)on2)cc1 | 3 | -14 | -5 | 2 | 1 | 1
CSc1nnc(-c2ccc(S(=O)(=O)N3CCCC3)cc2)n1C | -2 | -2 | -6 | 16 | 1.1 | 0.8
Cc1ccc(OCCNC(=O)c2ccco2)cc1C | -1 | -12 | 10 | 26 | 0.9 | 0.7
CCN(CC)S(=O)(=O)c1cc([N+](=O)[O-])ccc1NNC(=O)Nc1ccc(Cl)c(Cl)c1 | -5 | 99* | 74* | 12 | 0.3 | 0.9
Cc1ccc(Cc2cnc(NC(=O)/C(C#N)=C/c3ccc(-c4ccccc4[N+](=O)[O-])o3)s2)cc1 | 40 | -11 | 54* | 9 | 0.5 | 0.9
CCc1nnc(NC(=O)CSc2nnc(-c3c[nH]c4ccccc34)n2CC)s1 | -5 | 0 | 57* | 24 | 0.4 | 0.8
O=C(CSc1nnc(C23CC4CC(CC(C4)C2)C3)o1)Nc1ccc(N2CCOCC2)c(Cl)c1 | -8 | 2 | 7 | -4 | 0.9 | 1
COc1ccc(Br)cc1CNC(=O)CCN1C(=O)COc2ccccc21 | -1 | -13 | -8 | 81* | 1.1 | 0.2
COC(=O)c1cccc(NC(=O)CCCOc2ccccc2)c1 | / | / | 59* | 80* | 0.4 | 0.2
CC(C)(C)NC(=O)COC(=O)/C=C/c1ccccc1[N+](=O)[O-] | 0 | 10 | 12 | 14 | 0.9 | 0.9
CCCCn1c2c(c(=O)n(C)c1=O)C(c1ccc(OC)cc1)N1CCCCCC1=N2 (stereo unspecified) | 2 | 8 | 17 | 20 | 0.8 | 0.8
CC(=O)Cc1nsc(NC(=O)c2ccc(COc3ccccc3)o2)n1 | 1 | -15 | 57* | 19 | 0.4 | 0.8
CC1(C)CC(=O)C2=C(C1)OC(N)=C(C#N)C2c1ccsc1 (stereo unspecified) | -1 | -13 | 32 | 63* | 0.7 | 0.4
CCCc1cc(=O)[nH]c(SC(CC)C(=O)Nc2ccccc2C#N)n1 (stereo unspecified) | 2 | -16 | 24 | 1 | 0.8 | 1
Cc1cccc(NC(=O)CO/N=C/c2ccc3c(c2)OCO3)c1 | 0 | 2 | / | / | / | /
O=C1CC(c2ccccc2)n2nc(N3C(=O)c4ccccc4C3=O)nc2N1 (stereo unspecified) | 0 | 0 | 2 | -6 | 1 | 1.1
Cc1ccc(S(=O)(=O)NCCC(=O)NC2CCCC2)cc1 | -8 | 4 | -148 | 13 | 2.5* | 0.9
COc1cc(S(=O)(=O)N2CCN(C)CC2)c(OC)cc1Br | 3 | -7 | -36 | 8 | 1.4 | 0.9
CSc1ccc(-c2nc3cnccn3c2Nc2ccc3c(c2)OCO3)cc1 | 0 | 4 | 88* | 96* | 0.1 | 0
COC(=O)c1cc(S(=O)(=O)N2CCOCC2)ccc1Sc1ccccc1N | -2 | 4 | 37 | 5 | 0.6 | 0.9
O=C(NCCC1=CCCCC1)N[C@@H](Cc1ccccc1)C(=O)O | 1 | 12 | -1 | 7 | 1 | 0.9
Cc1cccc(S(=O)(=O)N2CN(Cc3ccco3)c3nc4ccccc4nc32)c1 | -8 | 25 | 61* | 79* | 0.4 | 0.2
